Tb PYK inh – T. brucei pyruvate kinase inhibition. Q57TT1. TbPYK enzyme, Kinase-Glo Plus ATP luminescence, 45 min. Potency, µM (titrated, usually from 76.8 µM), without a hit: at the highest dose activity, negative = inhibition, usual class: inhibitors. hit rate 0.12% among 410,000; further: potency means the concentration at half of the fitted maximal effect; on the % scale 0 is the no-effect control and ±100 the full control effect; nearly all actives have a fitted effect of over 50% in size
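Enzyme and substrate buffer are dispensed first and compound is pin-transferred. ADP at 130 uM final then starts the reaction, which runs 45 min at room temperature. Detection reagent is added for 10 min before luminescence is imaged.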
LmPK inh – inhibitors of Leishmania mexicana pyruvate kinase; purified LmPK, Kinase-Glo ATP luminescence, 1 h; AID 1721; hit rate 0.37% among 290,000; Q27686; Potency, µM (highest dose often 57.5 µM), for inactives: top-dose activity change, negative = inhibition, usual class: inhibitors; further: potency means the concentration at half of the fitted maximal effect; on the % scale 0 is the no-effect control and ±100 the full control effect
Target sequence (Q27686 whole entry, looked up): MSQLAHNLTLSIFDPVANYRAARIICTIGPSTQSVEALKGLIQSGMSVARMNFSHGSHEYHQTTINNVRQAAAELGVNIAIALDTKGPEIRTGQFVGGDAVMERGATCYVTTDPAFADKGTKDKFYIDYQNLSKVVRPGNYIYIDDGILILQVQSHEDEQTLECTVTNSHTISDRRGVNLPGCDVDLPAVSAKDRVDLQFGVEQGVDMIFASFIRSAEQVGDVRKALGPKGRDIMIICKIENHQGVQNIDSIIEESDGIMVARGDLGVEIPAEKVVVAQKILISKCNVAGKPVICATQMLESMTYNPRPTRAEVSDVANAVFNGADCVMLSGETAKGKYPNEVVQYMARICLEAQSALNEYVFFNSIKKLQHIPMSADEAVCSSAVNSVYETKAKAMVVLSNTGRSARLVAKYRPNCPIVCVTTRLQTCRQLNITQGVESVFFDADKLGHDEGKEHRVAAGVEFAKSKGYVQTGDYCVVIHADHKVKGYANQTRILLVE
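Screened at intermediate enzyme activity to detect both inhibitors and activators: LmPK at 0.1 nM, with a 0.5 nM enzyme column as activation reference. PEP 0.5 mM, ADP 0.1 mM; ATP detected by luminescence after 1 h.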
RE007 growth inh – less growth of the S. pombe RE007 Vpr strain; hit rate 0.21% among 360,000; S. pombe RE007 Vpr strain, BacTiter-Glo ATP luminescence, 24 h; AID 651644; Potency, µM (doses to about 92.2 µM), without a hit: at the top dose activity change, negative = less growth, hits mostly inhibitors; active means well fitted falling curve with a large enough effect; inconclusive means small, poorly fitted or top-dose-only effect; inactive means no such curve, though single readings can be large or run the other way; further: potency means the concentration at half of the fitted maximal effect; on the % scale 0 is the no-effect control and ±100 the full control effect; nearly all actives have a fitted effect of over 50% in size
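Fission yeast RE007 carrying one integrated HIV-1 vpr copy, seeded at OD 0.01 in PMG+AL medium with 23 nL pinned compound. Grown 24 h at 30 degrees; viability read by BacTiter-Glo luminescence after 5 min.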
Shiga inhibitor – inhibitors of Shiga toxin in Vero cells. hit rate 9.2% among 290,000. Vero cells, Shiga toxin protein synthesis inhibition reporter. inhibition, % at 38.7 µM; in the data active means inhibition mostly above about 28%, no sharp cut-off; inactive means mostly below about 43%; further: 0% is about no effect
CHX counter – counter-screen for Shiga toxin inhibitors: cycloheximide protein synthesis inhibition; cell reporter, cycloheximide protein synthesis inhibition counterscreen; max response, %; hit rate 12% among 300,000; AID 2314; in the data active means max response mostly above about 13%, no sharp cut-off; inactive means mostly below about 14%; further: read at 38.3 µM for the half of the compounds with a filed dose; 0% is about no effect
Giardia FBPA inh – blocks Giardia fructose-bisphosphate aldolase activity; hit rate 0.71% among 290,000; purified Giardia FBPA; AID 2451; Potency, µM (top dose mostly 59.6 µM), for the others: top-dose activity, negative = inhibition, actives largely listed as inhibitors; further: potency means the concentration at half of the fitted maximal effect; on the % scale 0 is the no-effect control and ±100 the full control effect; nearly all actives have a fitted effect of over 55% in size
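Giardia FBPA (40 nM reagent) was preincubated 10 min at RT with compound (up to 57.5 uM final), then substrate plus GAPDH/TPI/NAD/arsenate coupling system with diaphorase/resazurin was added; resorufin fluorescence (525/598 nm) was read after 20 min.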
The depositor's hits bear a star; u = inconclusive; x = no result given; [ ] = another dose, or the depositor's remark. Shown is part of a subset that was picked to be rich in hits. Unless noted, the call rests on the fitted dose curve; in most records, active means well fitted curve in the direction sought with a large enough effect; inconclusive means small, poorly fitted or top-dose-only effect, or another doubt; inactive means no such curve, though single readings can be large; an effect the other way counts as inactive or inconclusive.

SMILES	Tb PYK inh	LmPK inh	RE007 growth inh	Shiga inhibitor	CHX counter	Giardia FBPA inh
Cc1ccc(-c2onc(C)c2C)cc1S(=O)(=O)NCc1cccs1	4%	x	x	x	x	x
O=C(c1cccc(F)c1)N1CCC(c2c[nH]c3ccccc23)(c2c[nH]c3ccccc23)CC1	-6%	x	x	x	x	x
CC1(C(=O)Nc2ccc3c(c2)OCCO3)CN(S(C)(=O)=O)CC(=O)N1C1CCCCCC1 (stereo not given)	x	x	-10%	x	x	x
O=C(CSc1nnc(-c2ccc(O)cc2)o1)N1CCOCC1	2%	-3%	-1%	114	53*	-6%
O=C1NC(=O)C(=Cc2cccc(OCCOc3ccccc3)c2)C(=O)N1	u	1%	-14%	65*	44*	-6%
CSc1ccccc1C(=O)Nc1ccc2c(c1)OCCO2	4%	-20%	u	64	23	-2%
COc1cc(/C=N\NC(=O)c2ccc(-c3ccccc3)cc2)cc(OC)c1O	-8%	0%	-10%	15	15*	-4%
CCn1cc(C(=O)NCc2ccccc2)c(=O)c2cc(S(=O)(=O)N3CCOCC3)ccc21	-9%	x	x	x	x	x
O=C(c1ccc(COCC(F)(F)F)cc1)N1CCN(c2ccccn2)CC1	1%	-1%	-19%	46*	35*	-8%
CCN(CC)C(=O)c1sc2c(c1C)c(=O)n(-c1ccc(OC)cc1OC)c(=O)n2CC(=O)Nc1ccccc1	-3%	x	x	x	x	x
COc1c(Cl)cccc1-c1cn2ccc(C)cc2n1	-6%	u	-12%	81*	42*	u
COc1ccc(NC(=O)Cn2c(=O)ccc3cc(S(=O)(=O)N4CCCC4)ccc32)cc1Cl	0%	x	x	x	x	x
CCSc1nnc(NC(=O)c2ccccn2)s1	-12%	u	11µM*	60*	45*	u
C=CCn1c(C)cc(C(=O)Cn2nc(C(=O)O)c3ccccc3c2=O)c1C	-2%	2%	-11%	56*	32*	-4%
O=C(CCCn1c(=O)c2ccccc2n(Cc2cccc(F)c2)c1=O)NCc1ccccc1Cl	1%	x	x	x	x	x
O=C(O)c1cc(/C=C/c2ccc(N3CCOCC3)cc2)nc2ccccc12	-21%	u	16µM*	-8	-6	-9%
COc1ccc(/C=C/c2nc(-c3ccccc3O)n[nH]2)cc1OC	5%	1%	-16%	23*	20*	-15%
O=C1/C(=C/c2ccc(O)c(O)c2)Oc2ccccc21	x	x	x	77*	35*	u
CCOc1ccc(NC(=O)CN2CCN(CC(=O)Nc3ccc(N(CC)CC)cc3)CC2)cc1	-9%	x	x	x	x	x
CN(C)CCCNc1oc(/C=C/c2ccccc2)nc1C#N	-3%	-2%	-6%	65*	42*	-2%
CS(=O)c1ccccc1COC(=O)Nc1ccc(Cl)cc1 (stereo not given)	-6%	6%	4%	36	16*	2%
O=C(C=Cc1ccco1)c1cc(Cl)ccc1O	-1%	x	u	x	x	x
Cc1ccc(NC(=O)Cn2nc(C)c3nn(-c4ccc(Cl)cc4)c(C)c3c2=O)cc1F	-3%	x	x	x	x	x
O=C1S/C(=C\c2cccs2)C(=O)N1c1ccc(O)cc1	-5%	-5%	-4%	63*	38*	-1%
O=S1(=O)C=C(Oc2ccc(F)cc2)c2ccccc21	7%	3%	2%	27*	11*	21%
N#Cc1c(N)sc(=S)c2c1CCCCC2	u	-3%	-3%	-3	6	10µM*
COc1ccccc1/C=C/CN1CCCC(CO)(Cc2cccc(Cl)c2)C1 (stereo not given)	2%	-3%	-25%	47*	9	-1%
Cc1ccc(OCCN2C(=O)c3ccccc3C2=O)c([N+](=O)[O-])c1	2%	0%	4%	106*	64*	-5%
COC(=O)Nc1ccc2c(c1)ncn2C1CCCCC1	x	0%	-6%[3.69 µM]	31*	23*	-1%
Clc1ccc2nc(N3CCN(c4ccccc4)CC3)sc2c1	0%	0%	-6%	135*	37*	3%
